Test results taken from PubChem BioAssay (NCATS).
Inconclusive results are not listed. Active and inactive are the calls of the source. Unless noted, the call rests on the fitted dose curve; in most records, active means well fitted curve in the direction sought with a large enough effect; inconclusive means small, poorly fitted or top-dose-only effect, or another doubt; inactive means no such curve, though single readings can be large; an effect the other way counts as inactive or inconclusive.

Assays:
[1] = qHTS for differential inhibitors of proliferation of Plasmodium falciparum line D10 (AID 1877);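 further: parasites grown with compound for 72 h before DNA staining; plate controls were vehicle wells for no effect and reference inhibitor wells for full effect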
[2] = qHTS for differential inhibitors of proliferation of Plasmodium falciparum line Dd2 (AID 1882); conditions: Potency: Plasmodium falciparum Dd2 proliferation inhibition;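 further: series mostly up to about 29 µM; plate controls were DMSO vehicle for no effect and 0.29 µM artemisinin for full effect; nearly all actives have a fitted effect of over 65% in size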
Procedure, shortened: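 SYBR Green DNA fluorescence (ex 485, em 535 nm) after overnight lysis quantifies parasite growth; compound exposure lasted 72 h at 37 C on infected red cells at 2.5% hematocrit, 0.3% parasitemia (final). Artemisinin 0.29 uM and vehicle wells define normalization.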

[3] = qHTS for differential inhibitors of proliferation of Plasmodium falciparum line W2 (AID 1883); conditions: Potency: Plasmodium falciparum W2 proliferation inhibition;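 further: parasites grown with compound for 72 h before lysis and staining; 0% = vehicle wells and -100% = control inhibitor wells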
[4] = qHTS for differential inhibitors of proliferation of Plasmodium falciparum line HB3 (AID 1886); conditions: Potency: Plasmodium falciparum HB3 proliferation inhibition;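 further: parasites grown with compound for 72 h before SYBR Green readout; plate controls were vehicle for no effect and reference inhibitor for full effect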
[5] = qHTS Assay for Modulators of Human Peripheral Myelin Protein 22 (PMP22) Expression/Activity (AID 1967; active means well fitted curve in the direction sought with a large enough effect in the signal ratio; the % refers to the signal ratio;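 further: 0% = untreated cells and 100% end not stated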)
Procedure, shortened: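 Mouse MSC80 Schwann cells carrying Pmp22 promoter–green click beetle luciferase plus EF-alpha–red luciferase control, dosed 24 h at 37 °C. Dual-filter luminescence, overlap-corrected; %Activity from green/red ratio normalised to untreated cells, concentration-response curves fitted.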

[6] = biological target: Ferritin light chain (Equus caballus) (UniProt P02791); assay: qHTS Validation Assay for Identification of Novel General Anesthetics (AID 2323); further: series mostly up to about 77 µM; on the % scale 0 is the no-effect control and ±100 the full control effect
Ferritin light chain (Equus caballus), sequence (P02791 2-175 limits assumed): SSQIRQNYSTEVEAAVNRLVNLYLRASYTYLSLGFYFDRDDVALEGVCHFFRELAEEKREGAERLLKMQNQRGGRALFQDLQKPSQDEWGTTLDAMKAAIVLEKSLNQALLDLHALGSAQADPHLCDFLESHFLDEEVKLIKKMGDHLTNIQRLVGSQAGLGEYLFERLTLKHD
Procedure, shortened: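 Horse-spleen apoferritin (10 uM) in PBS with 50% saturated 1-aminoanthracene; compounds pin-transferred, 10 min at room temperature. Fluorescence read at 380/535 nm, normalized to free 1-AMA and 1-AMA/apoferritin values; four-parameter Hill fit.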

[7] = biological target: ATP-dependent DNA helicase Q1 (Homo sapiens) (UniProt P46063); assay: qHTS Validation Assay for Inhibitors of RecQ-Like Dna Helicase 1 (RECQ1) (AID 2353);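 further: plate controls were DMSO vehicle for no effect and enzyme-free control for full effect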
Procedure, shortened: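 RECQ1T1 50 nM; forked duplex (20 bp + 30-nt ss tails) 200 nM, ATP 2 mM final; pH 8.0, 2 mM MgCl2, 2.5 ug/ml poly(dI-dC); 15 min compound preincubation; discontinuous kinetic read over 2 h at RT.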

[8] = Validation screen for inhibitors of Lassa infection (AID 463096; calls by dose curve; further: on the % scale 0 is the no-effect control and ±100 the full control effect)
[9] = Validation screen for small molecules that induce DNA re-replication in MCF 10A normal breast cells (AID 463097); further: 0% is about no effect; nearly all actives have a fitted effect of over 60% in size
Procedure, shortened: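 MCF 10A cells exposed to compound 48 hr at 37 C, 5% CO2, then Hoechst-stained 40 min. Laser-scanning imaging of nuclear DNA content (405 nm ex, 500-530 nm em); re-replication scored as rise in nuclei with elevated fluorescence intensity.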

[10] = Quantitative high throughput screen for delayed death inhibitors of the malarial parasite plastid, 48 hour incubation (AID 488752); further: on the % scale 0 is the no-effect control and ±100 the full control effect; nearly all actives have a fitted effect of over 65% in size
Procedure, shortened: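 First, compound was pinned into RPMI 1640 medium containing 0.5% Albumax. Next, reporter-parasite-infected erythrocytes were added to 2% hematocrit and 0.1% parasitemia. After 48 h at 37 C under 5% CO2, luciferase detection reagent was added and luminescence read.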

[11] = biological target: M-phase phosphoprotein 8 (Homo sapiens) (UniProt Q99549); assay: qHTS Validation Assay for Inhibitors for MPP8 Chromodomain Interactions with Methylated Histone Tails (AID 488949); further: top concentration of the series differs between compounds; on the % scale 0 is the no-effect control and ±100 the full control effect; nearly all actives have a fitted effect of over 55% in size
M-phase phosphoprotein 8 (Homo sapiens), sequence (Q99549 whole entry, looked up): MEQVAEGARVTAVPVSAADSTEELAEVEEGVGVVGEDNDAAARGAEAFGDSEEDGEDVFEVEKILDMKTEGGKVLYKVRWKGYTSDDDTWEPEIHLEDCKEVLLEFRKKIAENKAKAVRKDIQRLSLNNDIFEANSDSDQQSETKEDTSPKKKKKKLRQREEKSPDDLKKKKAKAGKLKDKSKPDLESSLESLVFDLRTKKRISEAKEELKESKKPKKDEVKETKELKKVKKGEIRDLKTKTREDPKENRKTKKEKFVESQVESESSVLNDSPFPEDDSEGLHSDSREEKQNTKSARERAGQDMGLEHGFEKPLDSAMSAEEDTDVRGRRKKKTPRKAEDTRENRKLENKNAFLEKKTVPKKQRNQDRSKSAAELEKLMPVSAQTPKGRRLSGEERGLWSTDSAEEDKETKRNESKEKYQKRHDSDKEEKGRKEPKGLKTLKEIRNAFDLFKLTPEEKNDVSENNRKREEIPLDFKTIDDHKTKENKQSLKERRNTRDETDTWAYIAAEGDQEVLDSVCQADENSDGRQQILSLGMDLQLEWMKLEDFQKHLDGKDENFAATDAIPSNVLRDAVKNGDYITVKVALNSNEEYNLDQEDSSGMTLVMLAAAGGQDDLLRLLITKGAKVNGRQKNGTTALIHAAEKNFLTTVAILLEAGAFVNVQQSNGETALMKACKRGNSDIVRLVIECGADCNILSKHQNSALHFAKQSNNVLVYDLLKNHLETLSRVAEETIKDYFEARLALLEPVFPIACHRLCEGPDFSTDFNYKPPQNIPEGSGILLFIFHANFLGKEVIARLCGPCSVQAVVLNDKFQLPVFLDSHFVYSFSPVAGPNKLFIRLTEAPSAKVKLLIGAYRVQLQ
Procedure, shortened: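 MPP8 (50 nM) was pre-bound to 50 nM biotinylated H3(1-18)K9me3 peptide in PBS pH 7.4 with 0.01% Tween-20. Compounds were then added for 30 min at room temperature, and complex disruption was read by AlphaScreen with streptavidin donor and nickel-chelate acceptor beads.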

[12] = biological target: Transient receptor potential cation channel subfamily V member 1 (Homo sapiens) (UniProt Q8NER1); assay: HTS Assay for Compounds that Act as Enhancers of the Vanilloid Receptor 1 (AID 488979); further: 0% is about no effect
Transient receptor potential cation channel subfamily V member 1 (Homo sapiens), sequence (Q8NER1 whole entry, looked up): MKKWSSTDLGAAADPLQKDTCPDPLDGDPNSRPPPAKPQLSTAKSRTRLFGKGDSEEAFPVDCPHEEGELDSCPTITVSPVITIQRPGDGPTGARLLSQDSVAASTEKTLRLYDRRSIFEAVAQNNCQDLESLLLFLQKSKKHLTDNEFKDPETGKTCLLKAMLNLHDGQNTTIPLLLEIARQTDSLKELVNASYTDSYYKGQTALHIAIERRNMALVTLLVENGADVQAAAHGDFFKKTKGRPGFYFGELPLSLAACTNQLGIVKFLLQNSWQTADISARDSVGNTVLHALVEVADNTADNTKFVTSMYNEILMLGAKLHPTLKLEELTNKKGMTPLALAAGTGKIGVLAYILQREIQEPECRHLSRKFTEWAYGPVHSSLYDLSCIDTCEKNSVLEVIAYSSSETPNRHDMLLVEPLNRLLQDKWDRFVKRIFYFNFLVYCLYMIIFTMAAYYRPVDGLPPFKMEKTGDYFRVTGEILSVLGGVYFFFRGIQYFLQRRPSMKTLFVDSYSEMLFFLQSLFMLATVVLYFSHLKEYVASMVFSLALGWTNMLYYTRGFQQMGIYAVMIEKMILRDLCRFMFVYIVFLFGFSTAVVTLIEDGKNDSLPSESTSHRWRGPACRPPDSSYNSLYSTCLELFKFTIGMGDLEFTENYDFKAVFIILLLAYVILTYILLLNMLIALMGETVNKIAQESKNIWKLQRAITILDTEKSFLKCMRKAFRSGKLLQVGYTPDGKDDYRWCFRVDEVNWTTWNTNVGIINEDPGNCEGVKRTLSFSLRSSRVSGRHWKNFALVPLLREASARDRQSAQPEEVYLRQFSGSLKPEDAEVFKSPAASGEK
Procedure, shortened: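 TRPV1-expressing cells loaded with Fluo-8 calcium dye; compounds added and calcium influx read kinetically for 3 min (agonist phase), then capsaicin at EC20 added and read 2 min more for enhancement. Fluorescence ex 480/em 520 nm.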

[13] = biological target: Thyrotropin receptor (Homo sapiens) (UniProt P16473); assay: qHTS Assay for Antagonists of the Thyroid Stimulating Hormone Receptor (AID 488980); further: series mostly up to about 58 µM; 0% is about no effect
Procedure, shortened: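 TSHR-transfected HEK293 cells (2000/well) in HEPES-buffered HBSS with 70 uM RO 20-1724 were stimulated with 4 nM TSH (EC80, final) in the presence of compound. cAMP was measured by HTRF competition after lysis and 30 min at RT.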

[14] = biological target: Thyrotropin-releasing hormone receptor (Homo sapiens) (UniProt P34981); assay: qHTS for Small Molecule Agonists and Allosteric Enhancers of Human TRH Receptor: Validation Screen for Agonists (AID 493127;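 active means calcium activation more than 3 SD above the typical response in the agonist read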;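 further: intracellular calcium rise by fluo-8 fluorescence before TRH EC20 addition; 0% is about no effect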); conditions: TRH receptor agonist cell assay; at 2 µM; active compounds read high
Thyrotropin-releasing hormone receptor (Homo sapiens), sequence (P34981 whole entry, looked up): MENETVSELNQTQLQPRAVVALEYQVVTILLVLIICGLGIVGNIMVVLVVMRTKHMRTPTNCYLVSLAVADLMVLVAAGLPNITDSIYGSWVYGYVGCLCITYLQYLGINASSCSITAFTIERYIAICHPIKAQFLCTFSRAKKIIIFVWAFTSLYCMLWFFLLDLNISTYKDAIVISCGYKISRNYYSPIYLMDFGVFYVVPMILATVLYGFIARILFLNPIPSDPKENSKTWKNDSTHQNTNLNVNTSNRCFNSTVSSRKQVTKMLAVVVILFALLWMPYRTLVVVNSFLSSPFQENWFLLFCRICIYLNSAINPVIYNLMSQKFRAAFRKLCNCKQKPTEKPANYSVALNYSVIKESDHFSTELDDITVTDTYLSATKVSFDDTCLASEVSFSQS
Procedure, shortened: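 Compounds are added by online pintool to dye-loaded TRHR cells while fluorescence is recorded every second. A rise in calcium signal during the agonist read marks activation; a later 10 nM TRH addition (EC20) serves the separate enhancer mode.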

[15] = biological target: Galactokinase (Homo sapiens) (UniProt P51570); assay: qHTS Validation Assay for Inhibitors of Human Galactokinase (GALK) (AID 493189); further: 0% is about no effect
Galactokinase (Homo sapiens), sequence (P51570 whole entry, looked up): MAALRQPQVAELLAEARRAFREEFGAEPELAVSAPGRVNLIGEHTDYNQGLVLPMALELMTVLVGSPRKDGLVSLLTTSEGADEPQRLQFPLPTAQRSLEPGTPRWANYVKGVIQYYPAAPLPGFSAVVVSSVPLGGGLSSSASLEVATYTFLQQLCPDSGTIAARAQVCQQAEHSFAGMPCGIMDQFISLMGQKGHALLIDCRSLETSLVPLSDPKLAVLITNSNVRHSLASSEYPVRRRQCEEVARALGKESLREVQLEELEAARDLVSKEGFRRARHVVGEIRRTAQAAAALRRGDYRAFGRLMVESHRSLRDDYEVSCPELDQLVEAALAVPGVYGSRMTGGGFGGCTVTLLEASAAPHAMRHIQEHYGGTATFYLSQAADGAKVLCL
Procedure, shortened: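 GALK (5 nM) with 35 uM ATP and 100 uM galactose in HEPES pH 8.0 with MgCl2, NaCl, DTT and BSA. Reaction ran 1 h at room temperature. Residual ATP read by Kinase-Glo Plus luminescence.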

[16] = Validation screen for small molecules that induce DNA re-replication in SW480 colon adenocarcinoma cells (AID 504364); further: 0% is about no effect
Procedure, shortened: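 Image-based qHTS: compounds were incubated with SW480 cells for 48 hr, nuclei stained with Hoechst, and per-nucleus fluorescence intensity scanned to flag cells with excess DNA content.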

[17] = biological target: Ubiquitin carboxyl-terminal hydrolase 1 (Homo sapiens) (UniProt O94782); assay: Inhibitors of USP1/UAF1: Pilot qHTS (AID 504865);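 further: rhodamine fluorescence freed from ubiquitin-rhodamine substrate followed over time; top concentration of the series differs between compounds; on the % scale 0 is the no-effect control and ±100 the full control effect; nearly all actives have a fitted effect of over 35% in size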
Ubiquitin carboxyl-terminal hydrolase 1 (Homo sapiens), sequence (O94782 whole entry, looked up): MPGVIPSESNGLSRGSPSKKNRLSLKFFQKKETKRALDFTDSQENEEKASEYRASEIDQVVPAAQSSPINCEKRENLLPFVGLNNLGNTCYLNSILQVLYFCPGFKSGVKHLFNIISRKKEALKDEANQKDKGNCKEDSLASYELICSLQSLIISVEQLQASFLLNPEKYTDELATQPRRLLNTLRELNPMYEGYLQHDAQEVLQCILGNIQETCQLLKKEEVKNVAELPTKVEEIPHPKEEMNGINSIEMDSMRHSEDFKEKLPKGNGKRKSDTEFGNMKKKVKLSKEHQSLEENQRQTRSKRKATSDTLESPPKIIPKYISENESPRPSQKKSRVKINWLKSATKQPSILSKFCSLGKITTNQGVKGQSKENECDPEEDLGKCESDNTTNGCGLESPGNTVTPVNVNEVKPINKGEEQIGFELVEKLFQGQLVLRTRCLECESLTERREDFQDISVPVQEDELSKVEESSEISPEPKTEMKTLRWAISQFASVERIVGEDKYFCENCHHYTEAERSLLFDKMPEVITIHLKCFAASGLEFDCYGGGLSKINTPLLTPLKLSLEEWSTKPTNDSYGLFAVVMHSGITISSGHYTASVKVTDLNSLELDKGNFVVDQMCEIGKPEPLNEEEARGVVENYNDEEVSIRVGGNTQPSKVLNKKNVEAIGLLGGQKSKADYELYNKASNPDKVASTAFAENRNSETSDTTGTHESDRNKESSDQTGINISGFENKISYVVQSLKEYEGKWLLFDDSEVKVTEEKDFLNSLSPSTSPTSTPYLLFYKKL
Procedure, shortened: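 USP1/UAF1 complex at 1 nM preincubated 15 min at room temperature with compound, then Ub-Rho substrate added at 150 nM final. Fluorescence (480/540 nm) read kinetically in 50 mM HEPES pH 7.8, 0.5 mM EDTA, 1 mM TCEP, 0.1 mg/ml BSA, 0.01% Tween-20.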

[18] = biological target: DNA dC->dU-editing enzyme APOBEC-3G (Homo sapiens) (UniProt Q9HC16); assay: qHTS for inhibitors of Vif-A3G interactions: Validation (AID 588379); further: 0% is about no effect
DNA dC->dU-editing enzyme APOBEC-3G (Homo sapiens), sequence (Q9HC16 whole entry, looked up): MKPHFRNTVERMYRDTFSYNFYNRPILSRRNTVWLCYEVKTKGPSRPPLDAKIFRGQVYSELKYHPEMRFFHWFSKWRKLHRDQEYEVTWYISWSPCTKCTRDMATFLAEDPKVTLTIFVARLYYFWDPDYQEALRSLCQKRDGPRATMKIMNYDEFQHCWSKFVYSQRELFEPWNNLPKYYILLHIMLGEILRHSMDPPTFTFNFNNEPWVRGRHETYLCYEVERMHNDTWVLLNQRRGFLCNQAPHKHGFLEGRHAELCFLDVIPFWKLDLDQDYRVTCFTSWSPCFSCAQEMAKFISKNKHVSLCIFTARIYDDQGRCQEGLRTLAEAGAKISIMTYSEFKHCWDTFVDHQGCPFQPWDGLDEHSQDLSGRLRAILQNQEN
Procedure, shortened: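 Yellow fluorescence (Ex 488, Em 500-530) of Vif-coexpressing HeLa A3G-eYFP cells, scanned by Acumen cytometer, reports blocked A3G degradation. Cells plated at 700/well overnight at 37 deg C before compound addition, then a further overnight compound incubation at 37 deg C.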

[19] = biological target: Voltage-gated inwardly rectifying potassium channel KCNH2 (Homo sapiens) (UniProt Q12809); assay: qHTS Assay for Small Molecule Inhibitors of the Human hERG Channel Activity (AID 588834);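 further: top concentration of the series differs between compounds; on the % scale 0 is the no-effect control and ±100 the full control effect; lower thallium flux fluorescence means stronger hERG block; nearly all actives have a fitted effect of over 50% in size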
Voltage-gated inwardly rectifying potassium channel KCNH2 (Homo sapiens), sequence (Q12809 whole entry, looked up): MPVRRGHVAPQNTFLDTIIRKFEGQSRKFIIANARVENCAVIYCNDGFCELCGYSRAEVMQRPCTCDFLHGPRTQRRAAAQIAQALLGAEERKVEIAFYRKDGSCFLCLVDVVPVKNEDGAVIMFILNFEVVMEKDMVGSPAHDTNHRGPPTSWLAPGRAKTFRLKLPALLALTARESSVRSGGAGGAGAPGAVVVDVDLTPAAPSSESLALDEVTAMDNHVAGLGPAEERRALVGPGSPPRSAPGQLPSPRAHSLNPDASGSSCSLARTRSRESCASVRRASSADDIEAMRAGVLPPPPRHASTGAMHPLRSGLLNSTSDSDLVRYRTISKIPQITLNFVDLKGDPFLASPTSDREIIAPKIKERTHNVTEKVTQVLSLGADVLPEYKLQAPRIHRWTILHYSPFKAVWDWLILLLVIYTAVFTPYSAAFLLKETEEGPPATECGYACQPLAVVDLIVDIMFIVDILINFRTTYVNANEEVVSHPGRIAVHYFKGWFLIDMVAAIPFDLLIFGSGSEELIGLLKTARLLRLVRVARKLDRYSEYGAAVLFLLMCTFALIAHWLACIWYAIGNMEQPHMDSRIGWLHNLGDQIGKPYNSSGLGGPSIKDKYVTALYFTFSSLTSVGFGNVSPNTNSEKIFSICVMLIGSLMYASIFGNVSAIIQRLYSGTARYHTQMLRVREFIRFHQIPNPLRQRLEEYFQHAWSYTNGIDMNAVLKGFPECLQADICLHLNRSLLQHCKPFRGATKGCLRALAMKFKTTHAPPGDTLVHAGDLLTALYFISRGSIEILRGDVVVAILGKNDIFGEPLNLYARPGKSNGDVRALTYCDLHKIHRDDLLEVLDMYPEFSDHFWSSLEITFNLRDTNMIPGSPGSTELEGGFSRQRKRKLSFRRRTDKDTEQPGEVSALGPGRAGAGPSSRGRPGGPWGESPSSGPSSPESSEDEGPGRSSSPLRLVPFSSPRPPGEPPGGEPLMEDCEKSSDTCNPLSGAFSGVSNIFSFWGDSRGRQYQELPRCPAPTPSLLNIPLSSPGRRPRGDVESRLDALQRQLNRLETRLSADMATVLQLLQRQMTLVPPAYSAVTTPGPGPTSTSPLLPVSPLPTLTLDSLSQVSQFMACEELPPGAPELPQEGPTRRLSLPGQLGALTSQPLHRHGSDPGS
Procedure, shortened: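 Thallium serves as surrogate for K+ influx through BacMam-delivered hERG in U2OS cells. Compounds are added for about 10 minutes after dye loading; stimulation buffer then starts flux, monitored kinetically on FDSS.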

[20] = system: Zika virus NS2B-NS3 protease; assay: Primary screen GU AMC qHTS for Zika virus inhibitors (AID 1347154);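 further: 0% = no-inhibitor control and -100% = no-enzyme control; nearly all actives have a fitted effect of over 70% in size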
Procedure, shortened: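 Unlinked Zika NS2B hydrophilic domain/NS3 protease domain noncovalent complex (25 nM final) in 10 mM Tris-HCl pH 8.0, 0.01% Tween 20, with AMC peptide substrate. Fluorescence (ex 340, em 450 nm) change over 15 min, room temperature; percent inhibition fitted to 4-parameter Hill equation.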

[21] = Primary qHTS for small molecule stabilizers of the endoplasmic reticulum resident proteome: Secreted ER Calcium Modulated Protein (SERCaMP) assay (AID 1508630); further: on the % scale 0 is the no-effect control and ±100 the full control effect
Procedure, shortened: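 The SH-SY5Y reporter protocol was run at 3 concentrations up to 38.3 uM (primary) or 11 concentrations (follow-up): 16 h compound, 100 nM thapsigargin for 4 h, then extracellular luciferase luminescence.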

N[C@@H](Cn1cc(I)c(=O)[nH]c1=O)C(=O)O
inactive: Potency [1] | Potency [2] | Potency [3] | Potency [4] | outcome [5] | outcome [6] | Potency [7] | Potency [8] | Potency [9] | Potency [10] | Potency [11] | outcome [12] | outcome [13] | activation [14] 0.375% | outcome [15] | Potency [16] | Potency [17] | Potency [18] | Potency [19] | Potency [20] | Potency [21]
